The values below come from PubChem BioAssay (NCI).

This is part of a sample that, as a whole, favours compounds with a hit. Of some 83,000 tested, about 20% had one in any assay.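 The endpoint reported here, percent growth, reads 100 for growth as untreated, 0 for no net growth and -100 for all cells dead.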 A number with no mark means an inactive call. The source made the active and inactive calls. Rule for the calls: active = growth percent below 10; inactive = the rest.

This experiment concerns PC-3 prostate. The experiment is described as follows: NCI-60 one-dose screen, 48 h (100 = growth as untreated, 0 = no growth, -100 = all killed). The note with it: 10 µM unless noted.
For `N#C/C(=C\c1ccc(-c2ccc(Cl)c(Cl)c2)o1)c1nc(-c2ccco2)cs1`, the growth is 95.8%.
Next, `CC(C)C1=C[C@@]23CC[C@@H]4[C@](C)(CCC[C@@]4(C)C(=O)N4CCCNCC4)[C@H]2C[C@@H]1[C@H]1C(=O)CCC(=O)[C@H]13`: 93%; `COc1ccc(CCNc2nc(SC)nc(-c3cccc([N+](=O)[O-])c3)c2C#N)cc1OC`: 75.2%; `Cc1cc(NS(=O)(=O)c2ccc(-c3cnc(C4CC4)o3)cc2)ccc1Cl`: 24.7%.
`COc1ccc(-c2cc(C(=O)N=Nc3c(O)[nH]c4ccc(Br)cc34)no2)cc1`: the growth is 95.8%.
Next, `CCCOc1cc2ccccc2cc1C(=O)Nc1nc(NC)c2c(ccc3nccc32)[nH]1`: -51.5% (active); `CCCCN(CCCC)CCCn1c(-c2ccccc2)ccc1-c1ccccc1`: 48%; `Cc1nc2ccccc2n1C(=O)C[C@@H]1NC(=S)NC1=O`: 105%.
As for `N#CCCN=Nc1c(O)[nH]c2ccc([N+](=O)[O-])cc12`, the growth was 99.7%.
Next, `Cc1cc(N2CCOCC2)nc(NCc2cc(Nc3ccnc4cc(Cl)ccc34)ccc2F)n1`: -30% (active).
The same measure for `Nc1n[nH]c2ccc([C@@H]3Nc4cc5c(cc4[C@H]4C6CCC(C6)[C@@H]34)C(=O)NC5)cc12` (stereo partly drawn): 16.8%; for `c1ccc(-c2c(-c3ccccc3)[n+](Cc3ccc4ccccc4c3)c(-c3ccc(-c4nc5ccccc5s4)cc3)n2Cc2ccc3ccccc3c2)cc1`: -88.8% (active); for `C=CC(=O)Nc1cccc(-c2nc(SC)nc(NCc3ccccc3)c2C#N)c1`: 74.8%.
